KCNQ2 enhance: enhances the rat KCNQ2 potassium channel; CHO-K1 KCNQ2, FluxOR thallium flux fluorescence; active compounds read high; B-score at 10 µM; 310,000 compounds, 0.54% hits; AID 2239;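 active = fluorescence ratio B-score at least 3 SD of library B-scores, with initial fluorescence B-score within 3 of them, cut at about 5.3 in these data; same plate scores as AID 2156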;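 also: B-score of peak minus minimum over baseline fluorescence ratio after K+ and Tl+ stimulus; positive B-score means potentiation of KCNQ2 with more thallium influx and brighter signal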
Target sequence (O88943 whole entry, looked up): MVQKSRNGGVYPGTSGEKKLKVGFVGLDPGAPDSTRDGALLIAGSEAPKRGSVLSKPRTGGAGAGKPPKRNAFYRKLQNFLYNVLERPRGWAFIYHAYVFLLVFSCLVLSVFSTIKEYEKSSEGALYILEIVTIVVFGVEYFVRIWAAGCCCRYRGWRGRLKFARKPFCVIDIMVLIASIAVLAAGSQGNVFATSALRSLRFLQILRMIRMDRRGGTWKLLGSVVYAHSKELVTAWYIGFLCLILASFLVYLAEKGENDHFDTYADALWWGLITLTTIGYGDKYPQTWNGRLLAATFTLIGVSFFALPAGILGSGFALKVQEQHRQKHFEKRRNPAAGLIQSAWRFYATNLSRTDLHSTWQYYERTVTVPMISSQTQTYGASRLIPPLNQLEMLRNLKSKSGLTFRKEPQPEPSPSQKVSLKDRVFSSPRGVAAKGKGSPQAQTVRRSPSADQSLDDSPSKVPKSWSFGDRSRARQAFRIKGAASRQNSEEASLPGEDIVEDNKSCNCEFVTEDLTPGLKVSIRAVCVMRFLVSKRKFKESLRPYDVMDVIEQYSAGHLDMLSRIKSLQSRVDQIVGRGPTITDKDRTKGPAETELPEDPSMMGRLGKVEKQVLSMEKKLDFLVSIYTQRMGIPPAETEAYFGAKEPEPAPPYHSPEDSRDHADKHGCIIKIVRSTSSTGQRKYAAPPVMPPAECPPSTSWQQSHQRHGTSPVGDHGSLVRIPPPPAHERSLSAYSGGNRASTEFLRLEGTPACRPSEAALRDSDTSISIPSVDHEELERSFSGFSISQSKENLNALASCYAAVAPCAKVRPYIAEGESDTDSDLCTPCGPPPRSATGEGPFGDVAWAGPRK
KCNQ2 inh: KCNQ2 (rat) channel inhibition | CHO-K1 KCNQ2, FluxOR thallium flux, 20 min; active compounds read low | AID 2156 | B-score at 10 µM | 310,000 compounds, 1.1% hits | O88943;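 active = fluorescence ratio B-score at most minus 3 library SDs, with starting brightness B-score within 2 library SDs, cut at about -5.5 in these data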
The depositor's hits bear a star; i = inactive; / = no result given; ! = not active in a repeat. The list is not random: actives were taken first. Their share in the collection is about 1.6%.

SMILES | KCNQ2 enhance | KCNQ2 inh
Cc1ccc(C(=O)NC(=S)NNC(=O)CC#N)cc1 | / | i
CCOC(=O)c1cc(C(C)(C)C)oc1CN | 0.39 | i
Cc1ccc(C2=NN(C(=O)c3ccco3)C(O)(C(F)(F)F)C2)cc1 (configuration not stated) | / | i
COc1ccc(NC2CCCN(C(=O)CCc3ccccc3F)C2)cc1 (configuration not stated) | / | i
O=C(Nc1cccnc1)C(Cc1ccccc1)n1cccc1 (configuration not stated) | 0.5 | i
CCOc1ccc(S(=O)(=O)N(C)c2ccc(OCC(=O)Nc3nc4ccccc4s3)cc2)cc1 | -5.9 | -5.9*
CNc1ccn(C2CCCO2)c(=O)n1 (configuration not stated) | / | i
O=C(Cn1nnc(-c2cccc(C(F)(F)F)c2)n1)N1CCCCCC1 | 12* | i
Cc1ccc(-c2nc3ccccc3c(=O)n2NC(=O)COc2ccccc2)cc1 | -6.8 | -6.8*
O=C(NC1CCN(Cc2ccccc2)CC1)c1ccccc1Cl | 0.43 | i
O=C(c1ccc(Cl)c(S(=O)(=O)NCc2ccccc2)c1)N1CCN(c2ccccn2)CC1 | -5.8 | -5.8*
CCc1ccc2c(CN3CCN(S(=O)(=O)c4ccc5c(c4)OCCO5)CC3)cc(=O)oc2c1 | 0.46 | i
CC(C)(C)c1ccc(C(=O)NC(=S)N2CCCC2)cc1 | 2.1 | i
CC1CC(C)CN(C(=O)Cn2c(=O)c3cccn3c3cccnc32)C1 (configuration not stated) | / | i
Cc1ccc(C(=O)Oc2cccnc2)cc1[N+](=O)[O-] | 6.1* | i
Oc1ccc(/C=N/n2c(C3CCCCC3)n[nH]c2=S)c(O)c1 | / | i
Cc1ccc2nc(-c3ccc(NC(=O)COC(=O)c4ccc(=O)[nH]c4)cc3)sc2c1 | / | i
Cc1ccc(C(=O)N/C(=C\c2ccco2)C(=O)N2CCOCC2)cc1C | 1.3 | i
Cc1cccc(OCC(=O)NC(=S)Nc2ccccc2N2CCOCC2)c1C | / | i
O=C(NC1CCCC1)C1CCN(C(=O)c2ccccc2Cl)CC1 | / | i
CN(C(=O)COC(=O)/C=C/c1ccc(F)cc1)c1c(N)n(Cc2ccccc2)c(=O)[nH]c1=O | 1.2 | i
Clc1cccc(CN2CCc3c([nH]c4ccccc34)C2)c1 | / | i
COc1ccc(C(=O)Nc2nc(CC(=O)NCCc3ccccc3)cs2)cc1 | / | i
Cc1ccccc1/C(N)=N/OC(=O)N1c2ccccc2Sc2ccccc21 | -5.8 | -5.8*
NC(=O)c1ccsc1NC(=O)CS(=O)(=O)c1ccc(Cl)cc1 | / | i
SMILES | KCNQ2 enhance | KCNQ2 inh
COc1cc(NC(=S)NCCc2c[nH]c3ccccc23)c(OC)cc1Cl | / | i
COc1cccc(CN2CCN(Cc3ccccc3C(F)(F)F)CC2)c1 | / | i
COc1cccc(C(=O)NNC(=O)C(=O)Nc2ccc(C)c(Cl)c2)c1 | 4.9 | i
CC(C)C[C@H](NC(=O)NC1CCCc2ccccc21)C(=O)O (some centres not stated) | / | i
Cc1nn(-c2ccccc2)c(Cl)c1C(=O)Nc1ccc(N2CCOCC2)cc1 | 1.7 | i
N#CC1=C(N)N(c2ccccc2)C(c2ccco2)C1(C#N)C#N (configuration not stated) | / | i
Cc1oc2c(c1C(=O)O)C(=O)c1ccccc1C2=O | 0.13 | i
O=C(Nc1nnc(-c2ccccc2)o1)c1cc(Cl)sc1Cl | 4.4 | i
Cc1c(NC(=O)COC(=O)c2cc(-c3cccc4ccccc34)nc3ccccc23)c(=O)n(-c2ccccc2)n1C | / | i
C=CCc1cccc(/C=N/NC(=O)c2ccccc2OC)c1O | 5.2 | i
CC(=O)c1ccc(-c2cccc(-c3nc4ccccn4c3NC3CCCCC3)c2)cc1 | -5.8 | -5.8*
CCOC(=O)CSc1nnc([C@H](Cc2ccccc2)NC(=O)OC(C)(C)C)o1 | / | i
Oc1ccccc1CNc1ccc(Br)cn1 | / | i
CC(C)(C)C(=O)[C@H]1[C@H](c2ccccc2)[C@@]2(N=C(c3ccccc3)OC2=O)C2c3ccccc3C=NN21 (some centres not stated) | -6.2 | -6.2*
CC(CCc1ccccc1)NC(=O)Cc1ccccc1 (configuration not stated) | / | i
COCCCN(C(=O)c1ccccc1)c1nc(-c2ccc(OC)cc2)cs1 | -5.9 | -5.9*
COc1ccc(CCC(=O)NCc2ccccc2OC)cc1 | / | i
C=CC[C@@H]1C=C[C@H](O/N=C/c2ccc(C(=O)N3[C@H](c4ccc(C)cc4)[C@@H](C)CC[C@H]3C(=O)OC)cc2)[C@@H](CO)O1 | -6.1 | -6.1*
COc1ccccc1CNC(=O)COC(=O)CSc1ccc(Cl)cc1 | / | i
Cc1ccc(CSCCNS(=O)(=O)c2ccc([N+](=O)[O-])cc2)cc1 | / | i
CC(=O)N(C1=C(Cl)C(=O)c2ccccc2C1=O)C1CCCCC1 | -5.7 | -5.7*
Cc1cc2ccccn2c1C(=S)NC(=O)c1ccccc1 | 19* | i
CC(=O)NC1CCN(CC(=O)Nc2cccc([N+](=O)[O-])c2)CC1 | 1.3 | i
Cc1occc1C(=O)Nc1ccccc1C(=O)O | / | i
CCOc1ccccc1CNc1nnnn1C | 0.52 | i
SMILES | KCNQ2 enhance | KCNQ2 inh
CCC1CCCCN1C(=O)C1CC(c2cc(Cl)c(OC)cc2OC)=NO1 (configuration not stated) | -6.2 | -6.2*
Cc1ccc2nc(-c3ccccc3)cc(C(=O)NCC3CCCO3)c2c1 (configuration not stated) | / | i
CCOC(=O)C1(CCc2ccccc2)CCN(Cc2cccc3nccnc23)CC1 | -5.9 | -5.9*
NC(=O)c1cccnc1Oc1ccc(Cl)cc1 | / | i
COc1ccc(Cc2nnc(Nc3c(C)cccc3C)o2)cc1OC | / | i
O=C(Nc1ccccc1N1CCOCC1)c1cc2c(s1)CCCCC2 | / | i
Cc1ccc(Cn2nc(C)c(NC(=O)c3cc(-c4ccco4)on3)c2C)cc1 | 0.48 | i
C=CC(=O)N1C/C=C\C(c2ccc(OC)cc2)N(Cc2ccc(F)cc2)C(=O)C1 (configuration not stated) | / | i
CCOC(=O)N1CCN(CC(=O)Nc2sc(CC)cc2C(=O)c2ccc(OC)cc2)CC1 | -5.9 | -5.9*
Nn1c(Cc2cccc3ccccc23)nnc1SCC(=O)NCC1CCCO1 (configuration not stated) | / | i
CN(Cc1ccccc1)C(=O)c1nc2ccccn2c1CN1CCc2sccc2C1 | -5.9 | -5.9*
O=C(/C=C/c1cccs1)N1CCC2(CC1)Oc1ccc(Cl)cc1C(=O)C21CC(c2cccnc2)=NO1 (configuration not stated) | -6.8 | -6.8*
COc1ccc(C(=O)N/C(=C\c2ccccc2)C(=O)Nc2ccc(C(=O)O)cc2)cc1 | 0.57 | i
Oc1ccccc1C1=NN(c2ccccc2)C(c2ccc(F)cc2)C1 (configuration not stated) | 2.9 | i
COc1ccc2nc(/N=C/c3c(C)[nH]n(-c4ccc(C)cc4C)c3=O)sc2c1 | 20* | i
CC(Sc1nc2ccccc2n1C)C(=O)NC(c1ccccc1)c1ccccc1 (configuration not stated) | -6.1 | -6.1*
Fc1ccccc1CNC(=S)NCc1ccc(Cl)cc1 | 1.3 | i
CN(C)/C=C(/C#N)C(=O)c1cccc(Oc2ccc(C(C)(C)C)cc2)c1 | -7.8 | -7.8*
C/C(=N\NC(=O)Cc1c(Cl)cccc1Cl)c1cccnc1 | 1.2 | i
CCCCc1cc(=O)oc2c(C)c(OCC(=O)N3C[C@H]4C[C@@H](C3)c3cccc(=O)n3C4)ccc12 | / | i
O=C(Cc1ccccc1)Nn1c(-c2ccccc2)nc2ccccc2c1=O | 8.4* | i

Assay outcomes from PubChem BioAssay.
